# Source: PubChem
# This is a sample that favours compounds with a hit; in the whole collection about 2.4% have one here.
# WRN inhibitor – blocks human WRN helicase; Q14191; WRN helicase unwinding, fluorescent forked duplex, kinetic; Potency, µM (titrated, usually from 114 µM), for the others: top-dose activity change, negative = inhibition, usual class: inhibitors; 360,000 compounds, 0.46% hits; also: % is scaled to controls: 0 for no effect and ±100 for the full control effect; nearly all actives have a fitted effect of over 55% in size
#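 Primary qHTS, 1536-well format. 20 nM WRN + compound, 15 min RT; start with 100 nM forked fluorophore/quencher duplex, 2 mM ATP (final); kinetic read ex 525/em 598 nm.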
# Pol iota inh – blocks human DNA polymerase iota activity; Q9UNA4; Pol iota fluorescent replication assay, 10 min; Potency, µM (doses to about 115 µM), inactives show top-dose activity, negative = inhibition, actives largely listed as inhibitors; 390,000 compounds, 1% hits; AID 588590
#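 Fluorescent replication assay read twice, at 0 min and 10 min after adding 50 nM (final) substrate. Enzyme (10 nM) and compounds were first incubated 15 min at room temperature; enzyme-free buffer wells were negative controls.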
# FEN1 inhibitor – human FEN1 inhibition | P39748 | Recombinant FEN1 flap cleavage, fluorescence, 15 min | Potency, µM (series often up to 114 µM), inactives show at the highest dose activity change, negative = inhibition, most hits filed as inhibitors | 390,000 compounds, 0.35% hits | AID 588795; also: % is scaled to controls: 0 for no effect and ±100 for the full control effect; nearly all actives have a fitted effect of over 65% in size
#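 FEN1 at 10 nM, compound pretreatment for 15 min (room temperature), 50 nM final substrate to initiate; endpoint reads at 0 and 15 min; DMSO-only plates used as vehicle background.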
# Pol beta inh – inhibitors of human DNA polymerase beta | P06746 | Pol beta primer extension/strand displacement, fluorescence kinetic | Potency, µM (series often up to 114 µM), for inactives: at the top dose activity change, negative = inhibition, actives largely listed as inhibitors | 340,000 compounds, 1.3% hits | AID 485314; also: % is scaled to controls: 0 for no effect and ±100 for the full control effect
#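 Pol beta (10 nM) was preincubated with compound for 15 min at room temperature. The reaction was then started with 50 nM substrate and read immediately and after a further 10 min at room temperature.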
# Pol eta inh – blocks human DNA polymerase eta activity. 390,000 compounds, 1.2% hits. Q9Y253. Potency, µM (series often up to 114 µM), for the others: top-dose activity change, negative = inhibition, usual class: inhibitors. recombinant Pol eta, fluorescent DNA replication assay; also: % is scaled to controls: 0 for no effect and ±100 for the full control effect
#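 Pol eta at 10 nM preincubated with compounds 15 min at room temperature; reaction started with fluorescent substrate (50 nM final) and read kinetically at 0 and 10 min.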
# Pol kappa inh – inhibitors of human DNA polymerase kappa; Q9UBT6; purified Pol kappa, fluorescent DNA synthesis assay, 10 min; Potency, µM (doses to about 107 µM), without a hit: top-dose activity, negative = inhibition, actives largely listed as inhibitors; 400,000 compounds, 0.53% hits; AID 588579; also: % is scaled to controls: 0 for no effect and ±100 for the full control effect
# Target sequence (Q9UBT6 whole entry, looked up): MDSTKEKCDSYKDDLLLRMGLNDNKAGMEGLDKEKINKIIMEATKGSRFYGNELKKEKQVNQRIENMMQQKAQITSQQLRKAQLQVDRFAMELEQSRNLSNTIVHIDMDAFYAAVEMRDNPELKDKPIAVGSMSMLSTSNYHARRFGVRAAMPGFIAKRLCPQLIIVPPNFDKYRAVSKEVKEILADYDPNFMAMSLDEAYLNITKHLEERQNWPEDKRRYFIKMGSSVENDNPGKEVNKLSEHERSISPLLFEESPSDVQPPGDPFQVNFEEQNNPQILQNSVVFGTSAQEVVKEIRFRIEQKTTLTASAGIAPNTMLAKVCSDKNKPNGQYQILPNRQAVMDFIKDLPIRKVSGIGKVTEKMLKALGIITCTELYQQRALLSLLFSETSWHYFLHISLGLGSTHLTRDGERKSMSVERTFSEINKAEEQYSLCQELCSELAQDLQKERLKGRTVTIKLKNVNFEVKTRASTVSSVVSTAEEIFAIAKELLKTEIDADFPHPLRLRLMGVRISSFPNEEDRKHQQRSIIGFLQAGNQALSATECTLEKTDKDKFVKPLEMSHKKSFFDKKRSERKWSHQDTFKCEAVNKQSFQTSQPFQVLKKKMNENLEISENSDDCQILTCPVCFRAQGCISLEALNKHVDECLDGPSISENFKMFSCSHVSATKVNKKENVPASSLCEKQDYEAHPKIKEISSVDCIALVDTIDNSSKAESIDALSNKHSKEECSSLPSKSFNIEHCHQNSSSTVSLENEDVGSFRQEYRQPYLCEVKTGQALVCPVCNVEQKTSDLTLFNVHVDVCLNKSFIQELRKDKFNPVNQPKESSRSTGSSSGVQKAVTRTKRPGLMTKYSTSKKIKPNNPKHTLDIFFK
#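 Pol kappa 10 nM + cpd, 15 min RT; start w/ substrate 50 nM final; fluorescence kinetic read, 0 and 10 min. Neg ctrl: buffer, no enzyme.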
# The depositor's hits bear a star; i = inactive; ? = inconclusive; . = no result shown; ! = not active in a repeat; [ ] = dose if it differs, or a comment. Calls follow the shape of the dose curve; as a rule, active = well fitted curve in the direction sought with a large enough effect; inconclusive = small, poorly fitted or top-dose-only effect, or another doubt; inactive = no such curve, though single readings can be large; an effect the other way counts as inactive or inconclusive. Potency is read from the fitted curve at half-maximal effect.
SMILES,WRN inhibitor,Pol iota inh,FEN1 inhibitor,Pol beta inh,Pol eta inh,Pol kappa inh
Cc1cc(Cl)ccc1NNC(N)=S,-1%[11.6 µM],14µM*,-4%,10%,-9%,-7%
COc1cccc2c1C(=O)c1c(O)c3c(c(O)c1C2=O)C[C@](O)(C(=O)CO)C[C@@H]3O[C@H]1C[C@H](N)[C@@H](O)[C@H](C)O1,.,.,.,.,.,-2%[60.1 µM]
CCc1cc2c(=O)n(Cc3ccco3)c(SCC(=O)N(C)C3CCS(=O)(=O)C3)nc2s1 (stereo not given),-13%,?,0%,20µM*,-10%,?
CCOc1ccccc1N1C(=O)c2ccccc2N/C1=C\N1CCN(C(=O)c2ccco2)CC1,.,24%,-3%,.,.,6%
Cn1ccc2c(OCC(=O)Nc3cc(C(F)(F)F)ccc3Cl)cccc2c1=O,.,22%,-13%,?,-21%,-3%[60.1 µM]
Cc1cccc(-n2c(O)c(C=Nc3ccccc3O)c3ccccc3c2=O)n1,?,?,?,-32%,45µM*,?
COc1ccc(-c2csc(Nc3ccc(S(=O)(=O)Nc4cc(C)on4)cc3)n2)cc1C,-11%,2%,1%,?,89µM*,4%
COc1cc(Nc2c3ccccc3nc3ccccc23)cc(OC)c1OC,-21%,?,?,14µM*,-7%,-6%
CCCN(CCC)c1cc(C)nc2nc(-c3ccc(Cl)cc3)nn12,.,7%,16%,1%,-13%,-3%
O=C1CCNc2ccc(-c3ccccc3)cc21,-21%,14%,-1%,8%,-13%,1%
Cc1ccc(S(=O)(=O)N(CC(=O)Nc2ccc3c(c2)OCO3)c2ccc(C)c(Cl)c2)cc1,.,0%,?,26%,-24%,-6%
CC1(OC(=O)CCc2ccccc2)C(=O)C=C2C=C(c3ccsc3)OC=C2C1=O (stereo not given),.,.,.,45µM*,.,.
O=C(N/N=C/c1ccc(-c2cccc([N+](=O)[O-])c2)o1)c1ccccc1O,-4%[11.6 µM],48%,?,?,50µM*,6%
CCOc1cc(CNc2ccc(N(C)C)cc2)cc(Br)c1OCC(=O)NC(C)(C)C,-25%,8.9µM*,-24%,-23%,-6%,-12%
Cc1cc(C)c(Cn2c(CCNC(=O)c3ccco3)nc3ccccc32)c(C)c1,.,-10%,-16%,-21%,-4%,0%
O=C(Nc1ccc(S(=O)(=O)N2CCOCC2)cc1)c1ccc(=O)[nH]c1,-10%,?,-5%,13µM*,-2%,-28%
O=C(Oc1coc(CSc2nnc(NC(=O)c3cccs3)s2)cc1=O)c1ccccc1,-34%,?,1%,13µM*,?,?
COc1ccc(NC(=O)COC(=O)c2cc3c(s2)CCC3)cc1,-22%,32µM*,9%,.,45µM*,?
COc1ccc(NC(=O)c2cc3ccccc3cc2OC)cc1,-14%,?,0%,8%,-13%,?
Cc1cc(/C=C2/C(=N)N3C(=NC2=O)SN=C3S(C)(=O)=O)c(C)n1-c1ccc(F)cc1,-11%,-7%,3%,-13%,?,?
CC(=O)c1c(C)[nH]c(C(=O)OC(C)C(=O)Nc2ccc(C)c(S(=O)(=O)N3CCOCC3)c2)c1C (stereo not given),4%,-15%,-2%,.,-6%,-2%
COCCn1c(C)cc(O)c(C(c2ccccc2OC)N2CCCCC2)c1=O (stereo not given),.,-3%,-3%,1%,6%,-3%[60.1 µM]
CCOC(=O)c1sc(N)c(C(=O)OCC)c1COC(=O)C1CC(=O)N(Cc2ccco2)C1 (stereo not given),-32%[57.1 µM],3%,6%,-15%,-5%,-4%
COc1ccc(S(=O)(=O)CC(=O)c2cc3cccc(C)c3oc2=O)cc1,-28%,?,-3%,?,50µM*,-25%
COc1ccc(-c2[nH]c(-c3ccc(C(=O)O)cc3)nc2-c2ccccc2)cc1,-31%,-9%,2%,1%,-8%,-1%
SMILES,WRN inhibitor,Pol iota inh,FEN1 inhibitor,Pol beta inh,Pol eta inh,Pol kappa inh
CCCN(c1ccccc1CC)S(=O)(=O)c1ccc2c(c1)CC(C)N2C(=O)C1CC1 (stereo not given),.,20%,2%,2%,.,-11%
Nc1cc(C(=O)O)ccc1N1CCCCC1,?,?,-10%,?,10µM*,79µM*
Fc1cccc(-c2nnn3c2nc(NCCc2ccccc2)c2ccccc23)c1,.,28%,0%,15%,-13%,3%
CCc1nc(SCC(=O)O)c(C#N)c2c1CCCC2,-3%,72%,5%,8%,-18%,-9%
O=c1c2ccccc2sn1-c1ccc(Cl)c(S(=O)(=O)N2CCOCC2)c1,.,79µM*,?,.,.,-14%
O=S(=O)(Nc1cccc2ccccc12)c1cccc2ccccc12,.,5%,-22%,.,.,-18%
CCOC(=O)O[C@]1(C(=O)COC(=O)CC)CC[C@@H]2[C@@H]3CCC4=CC(=O)C=C[C@@]4(C)[C@H]3[C@H](O)C[C@]21C,.,.,.,.,.,-13%[19.4 µM]
COc1cc(-c2oc3cc(O)ccc3c(=O)c2O)ccc1O,.,.,.,.,.,-10%[60.1 µM]
O=C(CSc1nnc(NC(=O)C2CC(=O)N(c3ccccc3)C2)s1)NCc1ccco1 (stereo not given),-21%,50µM*,-13%,89µM*,?,?
O=C(NCc1ccco1)c1c(Cl)cccc1Cl,15%,.,.,.,5%,.
CC(C)C[C@H](NC(=O)[C@H](Cc1cnc[nH]1)NC(=O)[C@@H](N)Cc1cnc[nH]1)C(=O)NCC(=O)NCC(=O)N[C@@H](C)C(=O)N[C@@H](CCCCN)C(=O)N[C@@H](CCC(N)=O)C(=O)N[C@@H](C)C(=O)NCC(=O)N[C@@H](CC(=O)O)C(=O)N[C@H](C(=O)O)C(C)C,.,.,.,.,.,16%[60.1 µM]
C=C(C)C1CCC2(C(=O)O)CCC3(C)C(CCC4C5(C)C(C=O)C(O)C(C)(C)C5CCC43C)C12 (stereo not given),-4%[11.6 µM],-25%,-5%,0%,79µM*,-15%
COc1cc2ccccc2cc1C(=O)Nc1ccc(O)cc1,-14%,66%,6%,22µM*,-3%,-6%
CN(Cc1cnc2nc(N)nc(N)c2n1)c1ccc(C(=O)N[C@@H](CCC(=O)O)C(=O)O)cc1,-11%,32µM*!,?,40µM*,32µM*!,?
COc1ccccc1-n1c(C)cc(/C=C2\C(=N)N3N=C(CC(=O)N4CCOCC4)SC3=NC2=O)c1C,-2%,14%,20%,22%,-2%,0%
COc1ccc(CNC(=O)Cc2c(C(=O)O)c(C)cn2C)cc1,.,-16%,-2%,3%,-21%,3%[60.1 µM]
C=Cc1ccc(Cn2c(C(=O)O)c(CNC3CCCCC3)c3ccc(OC)cc32)cc1,.,?,2%,35µM*,?,-22%
Cc1c(-c2cccc(NC(=O)Nc3ccccc3)c2)nc2ncccn12,.,?,?,-1%,0%,-3%[60.1 µM]
CC(C)CCN1C(=O)c2ccc(C(=O)Nc3ccc(Br)cc3C(=O)O)cc2C1=O,-8%[11.6 µM],?,-25%,-3%,32µM*,-34%
Cc1cc(Cl)ccc1OCC(=O)OC(C)C(=O)N(C)C (stereo not given),-19%,50µM*,3%,?,?,-17%
O=C(Cn1cnc2c(nc3n2CCCCC3)c1=O)Nc1ccc(F)cc1,.,21%,-3%,-1%,-13%,-3%
